This note sets out measurements from PubChem BioAssay AID598 (SRMLSC, 2007).

Among all 85,000 compounds or so, about 5,100 (6%) were called active. The sample as a whole holds a higher share of actives than the screen did. Values without a mark were called inactive.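 Rule for the calls: active = viability at or below 40%; inactive = viability above 40%.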

Usually viability stands for a read-out of living cells in per cent, often relative to untreated cells.

The nature of this assay: proliferation blockers of H69AR lung cancer cells, primary screen, cell-based, human, 86K library (AID 598).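 Note: multidrug resistant small cell line overexpressing MRP-1 efflux transporter; 100% = mean luminescence of untreated control wells.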 The conditions noted are these: H69AR lung tumor viability, ATP luminescence, 72 h; at 10 µM; stronger effect = lower value.
As for `CCC(=O)NC(Nc1cc(C)ccn1)(C(F)(F)F)C(F)(F)F`, the viability was 99%. With `COc1ccc(C2CC(c3ccc(C)cc3)Nc3ncnn32)cc1` (configuration not stated) the figure was 91.5%; with `CSc1ccc(-c2c(C#N)c(N)nc3c2c(C)nn3-c2ccccc2)cc1`, 57.5%. With `COc1ccc(-c2n[nH]c(C)c2-c2ccc(OC)c(OC)c2)c(O)c1` the figure was 14.9% (active); with `COc1ccc(N2CCN(Cc3cc(=O)oc4ccc5ccccc5c34)CC2)cc1`, 71.9%; with `Cc1nc(NC(=O)C2CCCCC2)sc1C`, 91.5%. With `C/C=C/C(=O)OCC(=O)Nc1ccc(F)cc1Cl` the figure was 98.4%. Consider `Cc1ccnc(-n2sc3ccccc3c2=O)n1`, for which the viability is 1.54% (active). With `Cc1oc(-c2ccccc2Cl)[n+]([O-])c1C` the figure was 85.9%. With `Cc1ccc(C2(C(F)(F)F)N=C3Sc4cc(C)cc(C)c4N3C(=O)N2)cc1` (configuration not stated) the figure was 101%.

For the molecule `O=C(OCc1ccccc1F)c1ccc2c(c1)OCCO2`, the viability was 91.2%. Then `S=C1NC(c2ccccc2)=NCN1c1ccc(Br)cc1`, with 88.9%.

`CCOC(=O)C1=C(CSc2nccn2C)NC(=O)NC1c1ccc(OC)cc1` (configuration not stated): the viability is 82.8%. For the molecule `Cc1cccc(S(=O)(=O)CC(=O)Nc2nc(-c3ccccc3)cs2)c1`, the viability was 99.7%. Then `Cc1cc(S(=O)(=O)NC2CCCCC2)ccc1OCC(=O)NCc1cccnc1`, with 107%; and `CCOC(=O)c1sc(=S)n2c1[nH]c(=O)c1ccc(C(=O)OC)cc12`, with 36.7% (active).

On to `Cc1cccn2c(=O)c(/C=C(\C#N)S(=O)(=O)c3ccc(Cl)cc3)c(N3CCC(C(N)=O)CC3)nc12`, for which the viability is 82.2%. With `O=C1Nc2ccccc2C12Nc1ccccc1S2` (configuration not stated) the figure was 85.7%; with `Cc1cccc(NC(=O)C2CC(=O)OC23CCCC3)c1` (configuration not stated), 102%. For `CCCNC(=O)c1ccccc1NC(=O)CSCc1ccc(OC)cc1`, the viability was 83.9%.

On to `CCOC(=O)CSc1nnc(-c2ccncc2)o1`, for which the viability is 95.7%. In the case of `CCOC(=O)C1=C(CNC2CCCCC2)NC(=O)NC1c1cc(C)ccc1C` (configuration not stated), the viability is 80.5%. Then `CCc1ccc2c(c1)C1(NN=C(c3ccccc3)S1)C(=O)N2` (configuration not stated), with 15.2% (active); and `CCOc1cc2[nH]c(=S)n(CCN3CCCCC3C)c(=O)c2cc1OCC` (configuration not stated), with 82.5%; and `Cc1ccccc1-n1c(SCC(=O)NCc2cccs2)nnc1-c1ccncc1`, with 89.8%.

Regarding `c1ccc2c(NCC3CCCO3)nc(-c3ccncc3)nc2c1` (configuration not stated), the viability is 35.5% (active). Consider `OC(COc1cccc(OCC(O)CN2CCCC2)c1)CN1CCCC1` (configuration not stated), for which the viability is 99.3%.
